# Laboratory results reported in the supplement of paper PMC10849652.
# Of roughly 8,800 targets only a part is listed; those with a hit were picked by preference. About 0.5% of all pairs of compound and target were hits. A number with no mark means an inactive call.
# Compound: C1=CC=C(C=C1)[C@H](COC2=CC3=C(C=C2)NC(=O)N3)NC(=O)C4=CC=CN(C4=O)CC5=CC(=C(C=C5)F)F
# Experiment: log2 fold change, soluble protein after heating vs DMSO (PISA); higher = thermal stabilisation; K562 lysate, 10 uM; active = over 0.2 and 3.5 SD of the protein, either way, in both replicates (recomputed)
# Outline: (§1)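 A 30 min treatment with 10 μM compound was applied to crude K562 extract at 1 mg/mL protein in PBS pH 7.4 with 1 mM MgCl2. Heating for 3 min spanned 48°C-58°C, after which aliquots were pooled, adjusted to 0.5% NP-40 at 4°C and spun at 21,000xg for 90 min. TMTpro 16plex LC-MS/MS of the supernatant, with channel sums equalised, gave values recorded as log-two fold change in thermal stability against solvent controls, from duplicates.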
# UniProt P20585, sequence (P20585 whole entry, looked up): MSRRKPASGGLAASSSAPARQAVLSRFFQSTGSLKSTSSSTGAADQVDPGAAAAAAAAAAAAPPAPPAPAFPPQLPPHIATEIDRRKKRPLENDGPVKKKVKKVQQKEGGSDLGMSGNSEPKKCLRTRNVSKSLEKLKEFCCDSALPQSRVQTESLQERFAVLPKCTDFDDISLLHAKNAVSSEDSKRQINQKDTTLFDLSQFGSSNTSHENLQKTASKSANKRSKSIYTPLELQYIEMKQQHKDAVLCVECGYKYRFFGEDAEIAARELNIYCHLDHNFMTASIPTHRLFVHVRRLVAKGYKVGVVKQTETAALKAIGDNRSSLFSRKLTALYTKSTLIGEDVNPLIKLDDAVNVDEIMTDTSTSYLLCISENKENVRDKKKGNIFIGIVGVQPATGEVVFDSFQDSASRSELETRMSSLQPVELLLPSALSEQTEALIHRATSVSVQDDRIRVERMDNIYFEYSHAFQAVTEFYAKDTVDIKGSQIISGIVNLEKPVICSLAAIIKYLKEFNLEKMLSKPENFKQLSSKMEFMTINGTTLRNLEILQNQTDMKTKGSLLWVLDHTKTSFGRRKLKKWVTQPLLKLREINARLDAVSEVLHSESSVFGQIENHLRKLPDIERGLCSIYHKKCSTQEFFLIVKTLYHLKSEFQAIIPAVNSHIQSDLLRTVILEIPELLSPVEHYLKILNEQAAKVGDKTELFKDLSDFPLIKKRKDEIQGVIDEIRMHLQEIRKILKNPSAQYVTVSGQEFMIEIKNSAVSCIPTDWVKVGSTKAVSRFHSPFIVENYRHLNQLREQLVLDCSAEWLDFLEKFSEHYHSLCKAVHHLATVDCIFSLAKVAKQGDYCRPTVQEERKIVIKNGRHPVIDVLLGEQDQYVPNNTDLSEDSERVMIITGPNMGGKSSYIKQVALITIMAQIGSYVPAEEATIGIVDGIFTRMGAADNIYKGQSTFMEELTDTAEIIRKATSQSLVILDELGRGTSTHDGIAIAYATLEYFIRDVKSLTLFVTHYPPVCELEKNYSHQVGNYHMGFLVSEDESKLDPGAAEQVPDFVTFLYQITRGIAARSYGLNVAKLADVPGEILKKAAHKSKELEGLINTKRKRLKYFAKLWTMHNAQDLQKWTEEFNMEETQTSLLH
# UniProt O96013, sequence (O96013 whole entry, looked up): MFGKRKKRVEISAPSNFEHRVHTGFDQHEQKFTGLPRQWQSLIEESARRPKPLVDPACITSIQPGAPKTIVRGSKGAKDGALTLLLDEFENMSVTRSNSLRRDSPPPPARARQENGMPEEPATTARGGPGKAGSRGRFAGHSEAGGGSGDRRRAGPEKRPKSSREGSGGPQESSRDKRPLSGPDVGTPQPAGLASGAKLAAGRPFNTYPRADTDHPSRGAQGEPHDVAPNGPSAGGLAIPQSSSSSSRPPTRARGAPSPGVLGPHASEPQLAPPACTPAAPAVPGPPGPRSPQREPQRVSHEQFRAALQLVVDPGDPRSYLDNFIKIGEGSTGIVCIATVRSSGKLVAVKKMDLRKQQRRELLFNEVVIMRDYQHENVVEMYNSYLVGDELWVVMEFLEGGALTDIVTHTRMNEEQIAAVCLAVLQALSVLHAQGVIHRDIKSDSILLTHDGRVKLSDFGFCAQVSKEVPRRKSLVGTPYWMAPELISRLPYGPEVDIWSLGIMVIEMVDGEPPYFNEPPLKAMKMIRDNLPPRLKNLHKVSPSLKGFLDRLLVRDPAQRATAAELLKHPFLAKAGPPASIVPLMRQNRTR
# UniProt Q96IV0, sequence (Q96IV0 whole entry, looked up): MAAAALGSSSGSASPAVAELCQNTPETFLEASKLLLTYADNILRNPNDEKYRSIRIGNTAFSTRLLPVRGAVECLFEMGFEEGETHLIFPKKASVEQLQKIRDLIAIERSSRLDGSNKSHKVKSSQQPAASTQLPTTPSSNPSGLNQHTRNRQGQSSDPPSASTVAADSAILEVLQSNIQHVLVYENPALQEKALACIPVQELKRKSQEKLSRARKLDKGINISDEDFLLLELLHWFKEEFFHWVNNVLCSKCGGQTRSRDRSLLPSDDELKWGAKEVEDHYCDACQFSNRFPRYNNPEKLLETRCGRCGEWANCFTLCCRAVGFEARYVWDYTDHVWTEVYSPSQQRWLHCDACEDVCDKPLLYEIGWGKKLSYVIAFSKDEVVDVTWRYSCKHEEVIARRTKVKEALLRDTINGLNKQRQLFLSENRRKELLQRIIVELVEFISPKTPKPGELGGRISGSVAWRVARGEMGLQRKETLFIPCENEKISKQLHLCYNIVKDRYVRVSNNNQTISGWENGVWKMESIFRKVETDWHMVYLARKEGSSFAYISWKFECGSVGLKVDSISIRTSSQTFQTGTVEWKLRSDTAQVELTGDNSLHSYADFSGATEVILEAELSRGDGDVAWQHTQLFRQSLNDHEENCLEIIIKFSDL
# UniProt Q86XI2, sequence (Q86XI2 whole entry, looked up): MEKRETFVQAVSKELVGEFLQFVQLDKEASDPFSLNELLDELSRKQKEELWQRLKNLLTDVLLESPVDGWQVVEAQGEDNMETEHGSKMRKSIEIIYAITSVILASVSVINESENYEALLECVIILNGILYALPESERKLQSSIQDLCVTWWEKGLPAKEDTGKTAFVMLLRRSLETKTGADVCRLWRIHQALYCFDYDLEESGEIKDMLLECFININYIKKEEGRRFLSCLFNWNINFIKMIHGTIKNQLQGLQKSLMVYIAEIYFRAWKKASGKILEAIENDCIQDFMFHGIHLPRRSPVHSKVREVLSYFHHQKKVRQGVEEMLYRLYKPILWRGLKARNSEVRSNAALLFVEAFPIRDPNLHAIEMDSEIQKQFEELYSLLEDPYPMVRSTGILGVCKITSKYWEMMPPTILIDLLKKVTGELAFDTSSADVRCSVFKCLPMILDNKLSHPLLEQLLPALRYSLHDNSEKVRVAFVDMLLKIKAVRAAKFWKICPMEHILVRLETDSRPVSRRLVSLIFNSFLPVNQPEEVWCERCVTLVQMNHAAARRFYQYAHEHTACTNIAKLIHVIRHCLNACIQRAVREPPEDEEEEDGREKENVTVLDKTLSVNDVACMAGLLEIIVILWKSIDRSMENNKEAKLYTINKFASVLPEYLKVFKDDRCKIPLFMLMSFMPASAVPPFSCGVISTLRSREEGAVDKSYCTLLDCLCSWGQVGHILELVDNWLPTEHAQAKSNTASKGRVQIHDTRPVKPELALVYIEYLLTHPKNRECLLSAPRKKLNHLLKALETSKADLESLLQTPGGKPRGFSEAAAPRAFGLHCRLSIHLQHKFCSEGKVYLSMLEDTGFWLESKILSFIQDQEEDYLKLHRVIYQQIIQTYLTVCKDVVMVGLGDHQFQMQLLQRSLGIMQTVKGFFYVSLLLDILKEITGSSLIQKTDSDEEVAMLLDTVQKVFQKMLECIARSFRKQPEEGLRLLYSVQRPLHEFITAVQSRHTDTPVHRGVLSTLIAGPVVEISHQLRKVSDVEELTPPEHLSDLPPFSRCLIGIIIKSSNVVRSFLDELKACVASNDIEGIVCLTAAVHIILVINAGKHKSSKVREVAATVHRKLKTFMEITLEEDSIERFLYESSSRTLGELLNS
# UniProt Q13469, sequence (Q13469 whole entry, looked up): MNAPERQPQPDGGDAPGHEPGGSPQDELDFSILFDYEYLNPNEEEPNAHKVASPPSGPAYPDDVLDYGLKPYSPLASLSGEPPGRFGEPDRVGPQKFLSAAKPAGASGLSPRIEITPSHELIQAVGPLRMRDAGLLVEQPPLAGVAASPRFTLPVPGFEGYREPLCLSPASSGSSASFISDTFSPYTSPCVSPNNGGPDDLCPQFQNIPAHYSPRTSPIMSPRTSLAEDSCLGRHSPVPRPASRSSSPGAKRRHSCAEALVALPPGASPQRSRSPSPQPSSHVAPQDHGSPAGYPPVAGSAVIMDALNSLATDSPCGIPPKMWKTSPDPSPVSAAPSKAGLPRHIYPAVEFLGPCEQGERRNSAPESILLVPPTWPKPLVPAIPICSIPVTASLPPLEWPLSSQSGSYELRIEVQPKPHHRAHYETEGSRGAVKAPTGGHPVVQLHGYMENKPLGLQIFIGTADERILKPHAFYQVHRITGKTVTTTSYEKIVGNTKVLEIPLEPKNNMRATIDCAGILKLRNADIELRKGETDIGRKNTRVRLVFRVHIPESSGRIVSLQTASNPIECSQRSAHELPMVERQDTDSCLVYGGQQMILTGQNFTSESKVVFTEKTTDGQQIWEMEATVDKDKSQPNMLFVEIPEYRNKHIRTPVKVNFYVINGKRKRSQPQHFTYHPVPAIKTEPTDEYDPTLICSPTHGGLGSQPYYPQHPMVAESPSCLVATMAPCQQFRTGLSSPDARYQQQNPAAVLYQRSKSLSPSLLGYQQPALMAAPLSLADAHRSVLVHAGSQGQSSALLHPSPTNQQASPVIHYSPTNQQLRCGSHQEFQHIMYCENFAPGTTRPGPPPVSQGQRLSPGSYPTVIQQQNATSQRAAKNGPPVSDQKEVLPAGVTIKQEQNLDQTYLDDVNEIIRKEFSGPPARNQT
# UniProt P80303, sequence (P80303 whole entry, looked up): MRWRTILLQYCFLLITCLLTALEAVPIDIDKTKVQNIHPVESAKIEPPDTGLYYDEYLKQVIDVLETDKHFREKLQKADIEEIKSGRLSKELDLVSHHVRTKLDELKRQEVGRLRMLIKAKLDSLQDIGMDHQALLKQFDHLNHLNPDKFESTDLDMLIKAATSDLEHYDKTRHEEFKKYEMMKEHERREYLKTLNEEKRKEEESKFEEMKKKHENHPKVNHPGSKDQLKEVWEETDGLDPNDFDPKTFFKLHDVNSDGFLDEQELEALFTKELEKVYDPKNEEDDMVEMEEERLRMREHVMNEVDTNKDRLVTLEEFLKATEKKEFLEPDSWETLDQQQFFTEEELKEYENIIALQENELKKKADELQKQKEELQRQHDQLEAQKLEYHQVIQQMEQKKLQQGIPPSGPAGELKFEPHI
# UniProt Q9BSD7, sequence (Q9BSD7 whole entry, looked up): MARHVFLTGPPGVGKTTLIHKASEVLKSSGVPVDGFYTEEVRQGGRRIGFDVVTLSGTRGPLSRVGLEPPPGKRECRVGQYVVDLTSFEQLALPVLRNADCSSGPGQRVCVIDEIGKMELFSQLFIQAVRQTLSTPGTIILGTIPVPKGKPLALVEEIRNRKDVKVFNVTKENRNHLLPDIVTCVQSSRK
row,Target,log2 fold change
1,MRPS12 (UniProt O15235),0
2,NUDT4 (UniProt Q9NZJ9),0.037
3,NEBL (UniProt O76041),-0.074
4,MYO1D (UniProt O94832),-0.006
5,NELFA (UniProt Q9H3P2),-0.055
6,NAA30 (UniProt Q147X3),0
7,NADK2 (UniProt Q4G0N4),0.057
8,MSH2 (UniProt P43246),0.018
9,PARD3 (UniProt Q8TEW0),0.078
10,NTPCR (UniProt Q9BSD7),-0.015
11,NEK9 (UniProt Q8TD19),-0.002
12,OPA1 isoform 2 (UniProt O60313),-0.048
13,MYH11 isoform 2 (UniProt P35749),0.037
14,NCOR1 (UniProt O75376),-0.009
15,NFATC2 (UniProt Q13469),0.027
16,NEBL isoform 2 (UniProt O76041),-0.025
17,OTC (UniProt P00480),-0.11

row,Target,log2 fold change
1,NARS2 (UniProt Q96I59),0.013
2,MYO9A isoform 4 (UniProt B2RTY4),-0.124
3,NDUFAF5 (UniProt Q5TEU4),0.078
4,NUP210 (UniProt Q8TEM1),-0.101
5,NUP98 (UniProt P52948),-0.018
6,NDUFA4 (UniProt O00483),-0.019
7,OGT (UniProt O15294),0.029
8,NONO (UniProt Q15233),-0.047
9,PAN2 isoform 2 (UniProt Q504Q3),-0.108
10,PAK4 (UniProt O96013),-0.06
11,NCAPG2 (UniProt Q86XI2),-0.074
12,NUCB2 (UniProt P80303),0.041
13,MSH6 (UniProt P52701),-0.021
14,NGLY1 (UniProt Q96IV0),-0.011
15,NAT1 (UniProt P18440),0.049
16,MSH3 (UniProt P20585),0.018
17,NF1 (UniProt P21359),-0.03

# Compound: CC1=C(SC2=C1C(=N[C@H](C3=NN=C(N32)C)CC(=O)N)C4=CC=C(C=C4)Cl)C
# Experiment: as above
# Outline: as §1
row,Target,log2 fold change
1,MRPS12 (UniProt O15235),0.019
2,NUDT4 (UniProt Q9NZJ9),-0.025
3,NEBL (UniProt O76041),0.011
4,MYO1D (UniProt O94832),0.002
5,NELFA (UniProt Q9H3P2),0.033
6,NAA30 (UniProt Q147X3),0.018
7,NADK2 (UniProt Q4G0N4),0.007
8,MSH2 (UniProt P43246),-0.006
9,PARD3 (UniProt Q8TEW0),0.063
10,NTPCR (UniProt Q9BSD7),0.067
11,NEK9 (UniProt Q8TD19),0.002
12,OPA1 isoform 2 (UniProt O60313),0.021
13,MYH11 isoform 2 (UniProt P35749),-0.021
14,NCOR1 (UniProt O75376),0.002
15,NFATC2 (UniProt Q13469),0.073
16,NEBL isoform 2 (UniProt O76041),-0.102
17,OTC (UniProt P00480),0.131

row,Target,log2 fold change
1,NARS2 (UniProt Q96I59),0.024
2,MYO9A isoform 4 (UniProt B2RTY4),-0.047
3,NDUFAF5 (UniProt Q5TEU4),0.016
4,NUP210 (UniProt Q8TEM1),0.07
5,NUP98 (UniProt P52948),-0.03
6,NDUFA4 (UniProt O00483),-0.048
7,OGT (UniProt O15294),0.012
8,NONO (UniProt Q15233),0.02
9,PAN2 isoform 2 (UniProt Q504Q3),0.086
10,PAK4 (UniProt O96013),-0.03
11,NCAPG2 (UniProt Q86XI2),-0.04
12,NUCB2 (UniProt P80303),-0.005
13,MSH6 (UniProt P52701),0.01
14,NGLY1 (UniProt Q96IV0),0.002
15,NAT1 (UniProt P18440),-0.021
16,MSH3 (UniProt P20585),0.014
17,NF1 (UniProt P21359),-0.01

# Compound: CC1=C2C(=CC=C1)N=C(N(C2=O)C3=CC=CC=C3C)CN4C=NC5=C(N=CN=C54)N
# Experiment: as above
# Outline: as §1
row,Target,log2 fold change
1,MRPS12 (UniProt O15235),0.053
2,NUDT4 (UniProt Q9NZJ9),0.004
3,NEBL (UniProt O76041),0.047
4,MYO1D (UniProt O94832),0.015
5,NELFA (UniProt Q9H3P2),-0.022
6,NAA30 (UniProt Q147X3),0.033
7,NADK2 (UniProt Q4G0N4),-0.006
8,MSH2 (UniProt P43246),0.028
9,PARD3 (UniProt Q8TEW0),-0.028
10,NTPCR (UniProt Q9BSD7),-0.015
11,NEK9 (UniProt Q8TD19),-0.033
12,OPA1 isoform 2 (UniProt O60313),0.038
13,MYH11 isoform 2 (UniProt P35749),0.004
14,NCOR1 (UniProt O75376),0.035
15,NFATC2 (UniProt Q13469),0.064
16,NEBL isoform 2 (UniProt O76041),0.018
17,OTC (UniProt P00480),-0.028

row,Target,log2 fold change
1,NARS2 (UniProt Q96I59),0.092
2,MYO9A isoform 4 (UniProt B2RTY4),0.094
3,NDUFAF5 (UniProt Q5TEU4),0.026
4,NUP210 (UniProt Q8TEM1),0.016
5,NUP98 (UniProt P52948),0.037
6,NDUFA4 (UniProt O00483),-0.063
7,OGT (UniProt O15294),0.016
8,NONO (UniProt Q15233),0.015
9,PAN2 isoform 2 (UniProt Q504Q3),-0.004
10,PAK4 (UniProt O96013),-0.018
11,NCAPG2 (UniProt Q86XI2),0.019
12,NUCB2 (UniProt P80303),-0.011
13,MSH6 (UniProt P52701),0.034
14,NGLY1 (UniProt Q96IV0),0.016
15,NAT1 (UniProt P18440),0.012
16,MSH3 (UniProt P20585),0.039
17,NF1 (UniProt P21359),0.03
